From PubChem BioAssay
Rows were chosen to be rich in hits. Some 1.5% of all compounds tested hit in one or more screens of this group.
RAD52 anneal inh – inhibitors of human RAD52 DNA annealing | 0.46% of 360,000 active | recombinant RAD52 DNA annealing, FRET fluorescence | inhibition, % at 18.7 µM | P43351 | AID 651710;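 active = every replicate showing at least 50% inhibition; inconclusive = mean inhibition at least 50% but not in every replicate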
DNA FID counter – displaces DNA intercalator in HCV helicase counter-screen; DNA fluorescent intercalator displacement, fluorescence; inhibition, % at 7.9 µM; 0.17% of 290,000 active; AID 1845; in the data active = inhibition above about 37%;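 note: higher means more ethidium bromide displaced from hairpin DNA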
RAD54 branch – inhibitors of human RAD54 branch migration; Q92698; RAD54 Holliday junction branch migration, FAM/BHQ fluorescence; inhibition, % at 10.4 µM; 0.14% of 360,000 active;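 active = mean normalized replicate activity at least 40 and at least half of replicates scoring 40 or more; inconclusive = only one of the two criteria met; inactive = mean below 40 and under half of replicates reaching 40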;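 note: inhibitors cause a drop in the FAM fluorescence signal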
NRP1-CendR mod – modulators of CendR peptide binding to human neuropilin-1; FAM-RPARPAR peptide binding to NRP-1, fluorescence polarization; inhibition, % at 25 µM; 0.85% of 360,000 active; AID 602438;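 active = inhibition or corrected inhibition above about 18%, plus a signal ratio from 0.5 to 1.5, limit read from the data, passing the limit was not always enough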
Target sequence (O14786 whole entry, looked up): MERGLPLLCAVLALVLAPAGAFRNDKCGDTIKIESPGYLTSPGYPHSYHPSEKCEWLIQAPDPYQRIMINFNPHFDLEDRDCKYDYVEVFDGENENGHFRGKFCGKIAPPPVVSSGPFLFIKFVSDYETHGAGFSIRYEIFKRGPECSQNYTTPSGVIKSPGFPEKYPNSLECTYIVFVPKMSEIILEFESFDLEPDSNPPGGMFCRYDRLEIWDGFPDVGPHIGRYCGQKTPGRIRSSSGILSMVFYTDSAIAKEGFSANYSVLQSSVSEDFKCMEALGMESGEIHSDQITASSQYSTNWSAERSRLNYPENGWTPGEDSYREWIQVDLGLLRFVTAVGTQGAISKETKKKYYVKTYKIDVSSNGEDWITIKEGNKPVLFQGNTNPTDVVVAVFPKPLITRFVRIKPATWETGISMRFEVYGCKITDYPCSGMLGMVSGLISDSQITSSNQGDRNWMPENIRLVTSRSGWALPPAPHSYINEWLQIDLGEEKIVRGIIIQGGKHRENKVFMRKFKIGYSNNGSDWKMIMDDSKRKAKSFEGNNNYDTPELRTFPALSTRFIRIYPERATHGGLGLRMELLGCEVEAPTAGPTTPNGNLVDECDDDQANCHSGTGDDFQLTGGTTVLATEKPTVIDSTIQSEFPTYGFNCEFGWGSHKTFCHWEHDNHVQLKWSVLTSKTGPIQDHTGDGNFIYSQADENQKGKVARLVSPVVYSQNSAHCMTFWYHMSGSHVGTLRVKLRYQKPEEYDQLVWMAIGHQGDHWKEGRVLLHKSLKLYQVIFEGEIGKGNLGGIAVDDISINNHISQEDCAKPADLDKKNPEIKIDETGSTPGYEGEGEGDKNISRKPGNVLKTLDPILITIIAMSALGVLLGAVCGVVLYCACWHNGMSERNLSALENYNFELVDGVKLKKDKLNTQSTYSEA
Glyco luc inh – blocks N-linked glycosylation in D54 reporter cells | D54 ERlucT glycosylation luciferase reporter, 24 h; percent of 100 nM tunicamycin response | reporter increase, % at 12.5 µM | 0.23% of 360,000 active | AID 588692;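 active = mean luciferase reporter signal, scaled so untreated is 0 and the glycosylation-blocking control 100, at or above a set limit in every replicate; inconclusive = mean reaches the limit but not every replicate does; inactive = mean below the limit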;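 note: luciferase carries N-glycosylation sites so blocking glycosylation raises the light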
miR-122 sensor – miR-122 inhibition in Huh7 cells; 0.3% of 340,000 active; Huh7 miR-122 Renilla luciferase sensor, 48 h; neutral wells = 0, positive control = 100; activation (reporter increase), % at 12.5 µM;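 active = mean replicate activation score at least 90 and every replicate individually at or above 90; inconclusive = only one of the two criteria met; inactive = neither criterion met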;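 note: higher luciferase means less miR-122 activity so hits act as miR-122 inhibitors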
Each line names hits and unclear results; the compound was inactive in the other large screens; [ ] = remark or other dose.

COc1cc(C#N)ccc1OC(=O)Cc1cc(OC)c(OC)c(OC)c1	NRP1-CendR mod 25
O=C(Nc1ccccc1)c1ccccc1OCc1ccc(F)cc1	none
c1ccc(CNc2nc(-c3cccnc3)nc3ccccc23)cc1	none
Cc1ccc(CN2C(=O)c3ccccc3C2C(=O)NCC2CCCO2)cc1 (configuration not stated)	none (no result: RAD52 anneal inh)
Cc1ccc(Nc2cc(C)nc3ccc(C)cc23)cc1	NRP1-CendR mod 21.0 (no result: miR-122 sensor)
CO[C@H]1CN(C)C(=O)c2cc(NC(=O)c3cccc(F)c3)ccc2OC[C@@H](C)NC[C@@H]1C	none (no result: DNA FID counter, NRP1-CendR mod, Glyco luc inh)
CCN(CC)Cc1c(O)ccc2c1O/C(=C\C=C\c1ccccc1)C2=O	miR-122 sensor 277.8
C[C@H](CO)N1C[C@H](C)[C@H](CN(C)S(=O)(=O)c2ccc(F)cc2)Oc2ncc(C#Cc3ccccc3)cc2C1=O	none (no result: RAD52 anneal inh, DNA FID counter, RAD54 branch, NRP1-CendR mod, Glyco luc inh)
COc1ccccc1CCC(=O)Nc1ccc2c(c1)c(=O)n(C)n2-c1cccs1	Glyco luc inh 34.0 (no result: DNA FID counter)
CCc1cccc(NS(=O)(=O)c2ccc3c(c2)N(C)CCO3)c1	miR-122 sensor 172.4
O=C([C@@H]1[C@@H](CO)[C@@H]2Cn3c(ccc(-c4ccccc4)c3=O)[C@@H]2N1CCC(F)(F)F)N1CCOCC1	none (no result: DNA FID counter, NRP1-CendR mod, Glyco luc inh)
C#CCOCCOCCOCCNc1nc(N2CCN(C(=O)Cn3cc(CCO)nn3)CC2)nc(N2CCN(C(=O)[C@H](C)n3cc(CCCN=C(N)N)nn3)CC2)n1	NRP1-CendR mod 23 (no result: DNA FID counter, miR-122 sensor)
CCC(=O)N[C@@H]1CC[C@@H](CC(=O)NCC2CCCCC2)O[C@@H]1CO	none (no result: DNA FID counter, NRP1-CendR mod, Glyco luc inh)
COc1ccc2c3c([nH]c2c1)[C@H](CO)N(Cc1ccccc1OC)CC31CN(S(=O)(=O)c2ccccc2)C1	none (no result: DNA FID counter, RAD54 branch, NRP1-CendR mod, Glyco luc inh, miR-122 sensor)
Cc1cc(C)cc(NC(=O)c2ccc(CSc3nnnn3C)cc2)c1	NRP1-CendR mod 28 (no result: miR-122 sensor)
CCc1ccc(C2CC(=O)N(c3cccc(F)c3)C3=C2C(=O)OC3)cc1 (configuration not stated)	NRP1-CendR mod 26.9 (no result: RAD54 branch, miR-122 sensor)
COC(=O)c1c(NC(=O)CN(c2ccccc2)S(C)(=O)=O)sc2c1CCCC2	NRP1-CendR mod 27 (no result: RAD52 anneal inh)
NC(=O)CC(NC(=O)Cc1cccc2ccccc12)c1ccc(NC2CCC2)c([N+](=O)[O-])c1 (configuration not stated)	none (no result: DNA FID counter)
COc1ccc(CN(CC2CCC(C(=O)O)CC2)C(=S)Nc2ccccc2OC)cc1 (configuration not stated)	none (no result: RAD54 branch, miR-122 sensor)
O=C(NC1(C(F)(F)F)NC(=O)N(Cc2ccccc2)C1=O)c1cccnc1 (configuration not stated)	NRP1-CendR mod 41 (no result: RAD52 anneal inh, miR-122 sensor)
CC(C)CC#Cc1ccc([C@H]2[C@H](CO)N3C(=O)CN(C(=O)Cc4ccccc4)C[C@@H]23)cc1	none (no result: DNA FID counter, RAD54 branch, NRP1-CendR mod, Glyco luc inh, miR-122 sensor)
CC(C)COc1ccc(/C=C2/Sc3ccccc3C2=O)cc1	none (no result: RAD52 anneal inh)
COc1ccc(NC(=O)Nc2cccc(C(F)(F)F)c2)cn1	NRP1-CendR mod 28
CC(C)Cc1nnc(NC(=O)Cc2ccccc2[N+](=O)[O-])s1	miR-122 sensor 126
C#CCOCCOCCOCCNc1nc(N2CCN(C(=O)[C@H](CCCCN)n3cc([C@@H](N)C(C)CC)nn3)CC2)nc(N2CCN(C(=O)[C@H](Cc3cc4ccccc4[nH]3)n3cc([C@@H](N)CC(C)C)nn3)CC2)n1 (some centres not stated)	DNA FID counter 48, RAD54 branch 60 (no result: RAD52 anneal inh, miR-122 sensor)
COc1ccc(S(=O)(=O)Nc2ccc3c(c2)C(=O)N([C@@H](C)CO)C[C@H](C)[C@@H](CN(C)Cc2ccc4c(c2)OCO4)OCCCC[C@@H](C)O3)cc1	none (no result: DNA FID counter, NRP1-CendR mod, Glyco luc inh)
O=C(N/N=C\c1ccc(CNS(=O)(=O)c2ccc(Cl)cc2)o1)C(=O)Nc1ccc(Oc2ccccc2)cc1	Glyco luc inh 51.8 (no result: RAD52 anneal inh, RAD54 branch, miR-122 sensor)
CC(=O)Nc1ccc(/C=N/NS(=O)(=O)c2cc(C)ccc2C)cc1	miR-122 sensor 464
Cc1ccc(-n2c(SCC(=O)OC(C)C)nnc2-c2ccccn2)cc1	none (no result: RAD52 anneal inh)
C[C@H](CO)N1C[C@H](C)[C@H](CN(C)Cc2ccc(Oc3ccccc3)cc2)Oc2ccc(NC(=O)CCCN(C)C)cc2CC1=O	RAD52 anneal inh 58 (no result: DNA FID counter, NRP1-CendR mod, Glyco luc inh)
O=Cc1ccc2noc(-c3ccc(F)cc3)c2c1	NRP1-CendR mod 23.8 (no result: RAD52 anneal inh)
CC(=O)Nc1ccc(CNc2nc(NC(C)C)nc3ccsc23)cc1	NRP1-CendR mod 28 (no result: DNA FID counter)
O=C(C[C@H]1C=C[C@@H](NC(=O)Nc2ccc3c(c2)OCO3)[C@@H](CO)O1)NCc1ccc(F)cc1	none (no result: DNA FID counter, RAD54 branch, NRP1-CendR mod, Glyco luc inh, miR-122 sensor)
O=c1c2[nH]cnc2n(-c2ccccc2)c(=O)n1Cc1ccccc1	none
C[C@@]12CCC3[C@@](CCC4[C@@]3(C)CCC[C@@]4(C)C(=O)NC3CCCCC3)(CC1=O)C2 (some centres not stated)	NRP1-CendR mod 32.2 (no result: DNA FID counter)
NC(=O)CC(NC(=O)Cc1ccc(Cl)cc1)c1ccc(NC2CCCC2)c([N+](=O)[O-])c1 (configuration not stated)	Glyco luc inh 49 (no result: DNA FID counter)
CCCn1nc2cc(C(=O)NCCCCc3ccccc3)ccc2c1OCC	none
CCCCOc1ccc(/C=C2/Sc3ccccc3C2=O)cc1	NRP1-CendR mod 35.0
CCc1ccc(OC)c(S(=O)(=O)Nc2ccccc2C)c1	miR-122 sensor 114.9
C[C@@H]1CN([C@@H](C)CO)C(=O)c2cc(NC(=O)c3ccncc3)ccc2O[C@@H](C)CCCCO[C@H]1CN(C)Cc1ccc2c(c1)OCO2	none (no result: DNA FID counter, NRP1-CendR mod, Glyco luc inh)
COC(=O)c1c(NC(C)=O)sc(Cc2ccccc2)c1C	miR-122 sensor 153.4 (no result: RAD52 anneal inh)
COCCN1C=C2C(=O)C(C)(OC(=O)c3cccs3)C(=O)C=C2C=C1CCCC(=O)OC (configuration not stated)	none (no result: DNA FID counter, miR-122 sensor)
COc1ccc(S(=O)(=O)N[C@@H]2CC[C@H](CCn3cc(-c4cccc(F)c4)nn3)O[C@@H]2CO)cc1	none (no result: DNA FID counter, NRP1-CendR mod, Glyco luc inh, miR-122 sensor)
CC(C)OC(=O)CSc1nnc(-c2ccccn2)n1-c1ccccc1	NRP1-CendR mod 21.3 (no result: RAD52 anneal inh)
CC(C)(C)[C@H]1COC(=O)[C@H](NC(=O)OCC2c3ccccc3-c3ccccc32)C/C=C\C[C@@H](CC(=O)N[C@H](CO)Cc2ccccc2)C(=O)N1	none (no result: DNA FID counter)
O=S(=O)(c1ccccc1)N1C[C@H]2[C@@H](c3ccccc31)[C@@H](CO)N2Cc1ccccc1	none (no result: DNA FID counter, NRP1-CendR mod, Glyco luc inh)
O=C(C[C@@H]1C=C[C@@H](NC(=O)Nc2ccccc2)[C@@H](CO)O1)NCc1cccc(F)c1	none (no result: DNA FID counter, NRP1-CendR mod, Glyco luc inh, miR-122 sensor)
C[C@@H]1CCCCO[C@H](CN(C)Cc2ccccc2)[C@H](C)CN([C@@H](C)CO)C(=O)c2cc(NC(=O)Nc3ccc(F)cc3)ccc2O1	RAD52 anneal inh 53 (no result: DNA FID counter, NRP1-CendR mod, Glyco luc inh)
